Source: PubChem (Paczesny and Yang Labs, IUPUI and University of Michigan)
ST2 inh = inhibitors of human ST2 (IL1RL1) binding to IL-33, primary screen, biochemical, AlphaLISA | AlphaLISA ST2-Fc/biotin-IL-33 interaction, 1 h | inhibition, % for hits at 17 µM | Interleukin-1 receptor-like 1 (Homo sapiens), Q01638 | actives 2.3% (n = 78,000) | AID 1259354, 2018; in the data active = inhibition above about 30%
Target sequence (Q01638 whole entry, looked up): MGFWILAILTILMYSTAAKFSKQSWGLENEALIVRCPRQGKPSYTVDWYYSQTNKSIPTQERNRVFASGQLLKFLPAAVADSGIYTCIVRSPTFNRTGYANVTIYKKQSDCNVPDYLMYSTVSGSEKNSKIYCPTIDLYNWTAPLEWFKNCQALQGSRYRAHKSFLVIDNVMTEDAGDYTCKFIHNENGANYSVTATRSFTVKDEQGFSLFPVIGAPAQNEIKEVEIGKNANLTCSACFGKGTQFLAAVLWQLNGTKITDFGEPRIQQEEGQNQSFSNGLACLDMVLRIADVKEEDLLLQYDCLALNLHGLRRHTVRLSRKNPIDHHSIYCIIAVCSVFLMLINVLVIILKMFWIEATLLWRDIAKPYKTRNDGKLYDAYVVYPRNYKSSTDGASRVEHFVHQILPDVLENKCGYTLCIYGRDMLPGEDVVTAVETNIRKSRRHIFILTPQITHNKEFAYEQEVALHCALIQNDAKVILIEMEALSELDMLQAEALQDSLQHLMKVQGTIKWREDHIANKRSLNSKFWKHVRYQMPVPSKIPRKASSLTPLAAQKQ
An asterisk follows results filed as active; i = inactive; ! = not confirmed by another sample. Only a selection was taken, and hits are over-represented in it overall.

SMILES	ST2 inh
CC(C)C(=O)Nc1ccc(C(=O)c2ccccc2)cc1NC(=O)C(C)C	i
Cc1ccc(-n2ncc3c2CC(C)(C)CC3NC2CCSCC2)cc1 (stereo not given)	i
Cc1ccc(O)c(NC(=O)c2noc3c2CC(C(C)(C)C)CC3)c1 (stereo not given)	i
Cn1c(=O)[nH]c(=O)c2c1nc(Br)n2CC(=O)c1ccccc1	i
CSCC(=O)N(CCCN(C)C)CC1CCN(C2Cc3ccccc3C2)CC1	i
COc1ccc(-n2nc(C(=O)N3CCCC3)c3c4ccccc4n(C)c3c2=O)cc1Cl	i
O=C(c1cc(-c2ccc3c(c2)OCO3)on1)N1CCN(Cc2ccccc2)CC1	i
Cc1c(C(=O)NCc2cccnc2N(C)C)n(C)c2c(C)cccc12	i
COc1cc(/C=C2\C(=O)N(c3cccc(Cl)c3)N=C2C)cc(OC)c1OC	i
CC(=O)C1=NN(c2ccccc2C)C2C(=O)N(c3ccc(Cl)cc3)C(=O)C12 (stereo not given)	i
c1cncc(CN2CC[C@H](c3nc4ccccc4s3)C2)c1	i
Cc1cc(N2CCN(C)CC2)nc2ccc(NC(=O)c3cnccn3)cc12	i
CCCCn1ncc(C)c1NC(=O)c1ccsc1	31.0%*
O=C(CC1C(=O)NCCN1Cc1ccccc1C(F)(F)F)NCc1ccon1 (stereo not given)	i
O=C(Nc1ccccc1)c1cc2ccccc2oc1=Nc1cccc(F)c1	i
CCOc1ccc(S(=O)(=O)N=C2C=C(Nc3cccc(C)c3)C(=O)c3ccccc32)cc1	90.0%*
CCN(CC)CCCNCc1ccc(OC)cc1OC	i
COc1ccc(/C=c2/sc3nc(-c4ccc(Cl)cc4)nn3c2=O)cc1	i
Cc1ccccc1-c1nccn1CCCN1CCOCC1	i
CC1=CC(=O)C(C(C)C)=C/C1=N\Oc1c([N+](=O)[O-])cc(Cl)cc1[N+](=O)[O-]	62.0%*
CN1C[C@@H](NC(=O)Nc2cccc(F)c2)C[C@H]1c1nc(-c2ccc(F)cc2)no1	36.0%*
Cc1cc2n(n1)C(c1ccc(Cl)cc1)CC(c1ccccc1)=N2 (stereo not given)	30.0%*!
Cc1ccc(S(=O)(=O)N(Cc2ccc([N+](=O)[O-])cc2)C(C)(C)C)cc1	i
CC(C)OCCCNS(=O)(=O)c1cc(Br)cc2c1N(C(=O)C1CC1)CC2	i
Cc1cc(Cl)ccc1OC(C)C(=O)Nc1c(Cl)cccc1Cl (stereo not given)	i
SMILES	ST2 inh
Cc1cc(C(=O)NCc2ccc(F)cc2)ccc1[N+](=O)[O-]	52.0%*
CCOc1ccccc1-c1nc(-c2nonc2N)no1	i
CCCN(CCC)C(=O)c1ccc(OC)cc1	i
Cc1ccc(NC2(C(=O)NCCCc3c(C)n[nH]c3C)CCCC2)cc1	i
N#CC1=C(N)N(c2ccccc2[N+](=O)[O-])C2=C(C(=O)CCC2)C1c1cccc([N+](=O)[O-])c1 (stereo not given)	31.0%*
Cc1ccc(Cn2c(CCNC(=O)Nc3ccccc3Cl)nc3cccnc32)cc1	36.0%*
COc1ccccc1N1CCN([C@@H]2[C@H](O)[C@H](CO)O[C@@H]2CNC(=O)c2cccc(F)c2)CC1	i
Cc1cccc(-n2ncc3c(Nc4ccc(F)cc4)ncnc32)c1	i
CC(=O)N1c2ccc(N=Cc3cc(Br)cc(Br)c3O)cc2CC1C (stereo not given)	i
COc1cccc(NC(=O)N[C@H]2[C@H](O)[C@@H](N3CCN(C(C)=O)CC3)[C@@H]3OC[C@H]2O3)c1	i
CCS(=O)(=O)N1CCN(c2c(Cl)cccc2[N+](=O)[O-])CC1	i
Cc1cccc2oc(-c3cc(N=Cc4cc([N+](=O)[O-])ccc4O)ccc3O)nc12	32.0%*
Cc1csc(NC(=O)CCCc2ccccc2)n1	i
CCC(C)n1c(=N)c(C(=O)NC2CCCCC2)cc2c(=O)n3ccccc3nc21 (stereo not given)	i
CCOCCCN(C)C1CCN(C(=O)C2CCN(c3ccc(-c4cccs4)nn3)CC2)CC1	i
COc1ccc(-n2nc3c(c2NC(=O)c2ccc(OC)c(OC)c2)CS(=O)C3)cc1 (stereo not given)	i
O=C(CCC1CCN(Cc2cc(Cl)ccc2O)CC1)NCc1ccc(F)cc1	i
O=[N+]([O-])c1cc(C=Nc2ccc(N3CCOCC3)cc2)ccc1Cl	48.0%*
CC1CCCN(C2CCN(Cc3ccc(Cl)cc3)CC2)C1 (stereo not given)	i
CC1=NN(c2ccc(Cl)c(Cl)c2)C(=O)/C1=C/c1cc([N+](=O)[O-])ccc1O	i
C#CCOc1c(/C=C2\C(=O)ON=C2C)cccc1OC	i
COC(=O)[C@@H]1Cc2ncn(Cc3ccc(Cl)cc3)c2CN1C(=O)COc1ccccc1	i
COc1ccc(OC)c(NC(=O)CCS(=O)(=O)c2cccs2)c1	i
O=C(C1CC1)N1CCc2cc(Br)cc(S(=O)(=O)NCc3ccc4c(c3)OCO4)c21	32.0%*
COc1ccc2cc(-c3[nH]ncc3CN3CCCC3c3nccs3)ccc2c1 (stereo not given)	i
SMILES	ST2 inh
O=C(Nc1cccc(Cl)c1)C(O)c1ccccc1 (stereo not given)	i
Cc1nc2c(ccc3nc(NC(=O)c4ccc(Cl)cc4Cl)sc32)s1	i
Cc1cccc(NC(=O)C(C)SCc2ccccc2)c1C (stereo not given)	i
Brc1ccc(-c2nnc3n2N=C(c2cccs2)CS3)cc1	i
CCNc1nc(OC)nc(Oc2ccc(/C=N\O)cc2)n1	i
Cc1ccc2ncnc(Nc3ccccc3Cl)c2c1	i
O=C(Nc1cccc(F)c1)c1oc2ccccc2c1NC(=O)C1CCCC1	i
O=C(N[C@H]1C[C@H]2C(=O)NC[C@@H](CCC(=O)N3CCN(c4ccccn4)CC3)N2C1)c1cccs1	33.0%*
Cc1ccc(CNC(=O)NCCc2nc3cccnc3n2Cc2ccc(C)cc2)cc1	i
Cc1ccc(-n2nc3c(c2NC(=O)c2ccccc2F)CSC3)c(C)c1	i
Cc1cc(C)c(C(=O)c2ccc(C(=O)N3CCOCC3)cc2)c(C)c1	i
O=C1C(=C(O)c2ccccc2)NS(=O)(=O)c2ccccc21	i
Cc1ccc(-c2noc(CCC(=O)Nc3ccc4c(c3)OCO4)n2)cc1	i
COc1ccccc1NC(=O)c1ccccc1F	i
O=C(O)CCc1nn2c3ccccc3n(CC(=O)c3ccc(Cl)cc3)c2nc1=O	i
NCCc1cc(=O)[nH]c(-c2ccccn2)n1	i
O=S(=O)(O)c1ccc(Nc2ccccc2)cc1	i
COC(=O)C1C(=O)C2=C(CC1C)NC(C)=C(C(=O)OCCOC(C)C)C2c1cccc(F)c1 (stereo not given)	i
Cc1cc(Cl)ccc1NC(=O)CN1CCN(Cc2ccc3c(c2)OCO3)CC1	i
N#C/C(=C\c1ccc([N+](=O)[O-])cc1)c1nc(-c2ccc3c(c2)OCO3)cs1	i
NC(=O)C1CCN(c2nc(O)c(C3=c4ccccc4=NC3=O)s2)CC1	i
CC1Cc2ccccc2N1C(=O)CN(C)S(=O)(=O)c1ccc(C(=O)N2CCOCC2)s1 (stereo not given)	i
CN(C/C=C/c1ccccc1)C(=O)CC1C(=O)NCCN1Cc1ccoc1 (stereo not given)	i
CCSc1nc(CC(=O)NCc2sc(C)nc2CC)cs1	31.0%*
CCC1CN(C(=O)c2ccc(-c3cccc(CO)c3)nc2)CCN1C(C)C (stereo not given)	i
SMILES	ST2 inh
COC(=O)C1=C(NC(=O)c2cc(C)cc(C)c2)CCS1	50.0%*
Cc1ccc(C)c(-c2csc(Nc3ccc(F)cc3)n2)c1	i
COCCn1cnc2cc(NC(=O)C3CCCCC3)cc(C(=O)N3CCc4sccc4C3)c21	i
C=CCOc1ccc(/C=C2/C(=O)N(c3ccc(Cl)c(Cl)c3)N=C2C)cc1OC	i
CN(C)c1nc2c(c(=O)[nH]1)CCN(C(=O)[C@H]1CCCN1)C2	i
O=C1C=CC(=NS(=O)(=O)c2ccc(Cl)cc2)c2ccccc21	60.0%*
